An excerpt weighted towards active compounds, which were near 21% of everything screened.
Pf growth 48h = P. falciparum growth inhibition at 48 hours (one generation); Potency, µM (titrated, usually from 28.7 µM), for inactives: top-dose activity change, negative = inhibition, usual class: inhibitors; P. falciparum luciferase growth in erythrocytes, 48 h; 310,000 compounds, 5.9% hits; also: potency is read from the fitted curve at half-maximal effect; % is scaled to controls: 0 for no effect and ±100 for the full control effect
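Erythrocytes infected with P. falciparum carrying an integrated firefly luciferase reporter (2% hematocrit, 0.1% parasitemia final) were exposed to compounds in RPMI 1640 with 0.5% Albumax at 37 C, 5% CO2. Growth inhibition was scored as reduced luminescence.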
Shiga inhibitor = Shiga toxin inhibition; Vero cells, Shiga toxin protein synthesis inhibition reporter; inhibition, % at 38.7 µM; 290,000 compounds, 9.2% hits; AID 2315; in the data active = inhibition mostly above about 28%, no sharp cut-off; inactive = mostly below about 43%; also: 0% is about no effect
Pf growth 96h = inhibits malaria parasite growth, 96 h. 320,000 compounds, 6.9% hits. P. falciparum luciferase reporter growth, 96 h. AID 504834. Potency, µM (top dose mostly 28.7 µM), without a hit: top-dose activity change, negative = inhibition, actives largely listed as inhibitors; also: potency is read from the fitted curve at half-maximal effect; % is scaled to controls: 0 for no effect and ±100 for the full control effect
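Cell-based qHTS: luciferase-tagged P. falciparum in erythrocytes (2% hematocrit, 0.05% parasitemia final) incubated with compounds for 96 hours, 37 C, 5% CO2; luciferase detection reagent then added and luminescence measured.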
SARS PLpro yeast-1 = inhibitors of SARS-CoV papain-like protease in yeast. AID 485353. 330,000 compounds, 0.19% hits. Potency, µM (titrated, usually from 32.9 µM), inactives show at the top dose activity, positive = growth rescue, hits mostly activators. S. cerevisiae expressing SARS-CoV PLpro, growth rescue; calls by dose curve; also: potency is read from the fitted curve at half-maximal effect; 0% is about no effect; nearly all actives have a fitted effect of over 55% in size
NS1 inh = influenza NS1 inhibition. Potency, µM (highest dose often 46.1 µM), for inactives: at the top dose activity, positive = more growth. 270,000 compounds, 0.4% hits. AID 2326; calls by dose curve; also: potency is read from the fitted curve at half-maximal effect; actives are rising curves; nearly all actives have a fitted effect of over 50% in size
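Read-out: OD600 growth recovery of NS1-expressing budding yeast. Cells grown overnight at 30C in -URA glucose medium, washed, resuspended and diluted 1:100 in 2% galactose assay medium, pH 6.0. Same strain lacking NS1 served as positive control.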
CHX counter = counter-screen hit for Shiga toxin inhibitors, cycloheximide. 300,000 compounds, 12% hits. max response, %. cell reporter, cycloheximide protein synthesis inhibition counterscreen; in the data active = max response mostly above about 13%, no sharp cut-off; inactive = mostly below about 14%; also: read at 38.3 µM for the half of the compounds with a filed dose; 0% is about no effect
SARS PLpro yeast-2 = Validates SARS-CoV PLpro inhibitor hits in yeast; shares compounds with SARS PLpro yeast-1; yeast expressing SARS-CoV PLpro, growth phenotype rescue; calls only; 1,000 compounds, 19% hits; AID 652038; call rule not given here
The depositor's hits bear a star; i = inactive; ? = inconclusive; . = no result given; + = active, no number; [ ] = remark or other dose. Unless noted, calls follow the shape of the dose curve; as a rule, active = well fitted inhibition curve with a large enough effect; inconclusive = small, poorly fitted or top-dose-only effect, or another doubt; inactive = no such curve, though single readings can be large or run the other way.

SMILES	Pf growth 48h	Shiga inhibitor	Pf growth 96h	SARS PLpro yeast-1	NS1 inh	CHX counter	SARS PLpro yeast-2
CCNC(=S)N(CCc1cccc(C)c1)Cc1cc2cc(OC)c(OC)cc2[nH]c1=O	?	-5	-5%	18%	13%	8	.
Oc1c(C(c2ccc(Cl)cc2)N2CCCC2)cc(Cl)c2cccnc12 (stereo not drawn)	3.3µM*	2	1.9µM*	.	29%	5	i
CCCCNC(=O)CCCCCNS(=O)(=O)c1ccc(OC)cc1	5%	-1	40%	?	1%	-2	i
CC(=O)NC(C)c1cc(F)c2cccnc2c1O (stereo not drawn)	?	.	?	10%	.	.	.
CNc1nc(-c2ccccn2)nnc1-c1ccccc1	.	22	?	?	-44%	4	i
CCOC(=O)C1CCN(S(=O)(=O)c2ccc3[nH]c(=O)c(=O)[nH]c3c2)CC1	-23%	32	9%	-2%	.	10	.
CC(C)C[C@H](NC(=O)c1nc[nH]c1C(=O)N[C@@H](CCCCN)C(=O)OC(C)(C)C)C(=O)OC(C)(C)C	.	.	.	1%	.	.	.
Oc1cccc(C(Nc2nccs2)c2ccc3cccnc3c2O)c1 (stereo not drawn)	3.3µM*	-5	?	0.45µM*	.	1	+
CCOC(=O)N1CCN(S(=O)(=O)c2ccc(C(=O)NNc3nc4cc(C)cc(C)c4s3)cc2)CC1	?	-12	?	7.9µM*	?	-3	?
COc1cc(N/N=C/c2ccccc2O)ncn1	?	33*	?	8.9µM*	-5%	28*	?
COc1cc(C(=O)N(C)CCOc2ccc(C)cc2)ccc1OC1CCN(C(C)=O)CC1	-19%	24	6%	-5%	-11%	38	.
Cc1c(NC(=O)CC2NC(=O)NC2=O)c(=O)n(-c2ccccc2)n1C (stereo not drawn)	12%	-23	4%	2%	.	0	.
Cc1ccc(S(=O)(=O)N2CCOCC2)cc1NC(=O)c1cccc(S(=O)(=O)N2CCCC2)c1	-19%	-36	29%	0%	-3%	-2	.
CCCNC(=O)COc1ccccc1[N+](=O)[O-]	36%	39	37%	12%	-4%	21	.
O=C(CNCCO)Nc1ccc(F)c(Cl)c1	89%	12	13%	3%	.	-4	.
O=C(Nc1ccnn1C1CCN(C(=O)c2ccc(F)cc2)CC1)C1CCOC1 (stereo not drawn)	13%	-6	6%	1%	17%	-4	.
Cc1ccc(N=C2NC(=O)/C(=C\c3cccs3)S2)cc1C	18%	72*	?	?	-5%	28*	i
O=c1c2ccccc2nc(N/N=C/c2c(O)ccc3ccccc23)n1O	0.52µM*	53*	0.47µM*	13µM*	22%	40*	+
O=C(Nc1cccc(O)c1)c1noc2c1CCCCC2	26%	-8	.	-16%	-58%	22	.
Cc1ccc(/C=N/Nc2nc3ccccc3[nH]2)s1	?	+	?	2.8µM*	-15%	45*	i
Cc1cc(C)c2c(NC(=O)CCl)nn(C)c2n1	3.7µM*	26	1.9µM*	11µM*	.	26	+
O=C(NCC1CCCO1)C(c1ccco1)N(Cc1ccc(F)cc1)C(=O)CN1C(=O)c2ccccc2S1(=O)=O (stereo not drawn)	-18%	-5	-8%	0%	10%	-11	.
CN(C)CCNS(=O)(=O)c1ccc2c3c(cccc13)C(=O)N2	-20%	.	15%	6%	-18%	-1	.
Cc1ccc(C(=O)NC(=S)Nc2ccccc2N2CCCC2)cc1[N+](=O)[O-]	-20%	-1	11%	?	17%	5	+
Cn1c(-c2ccccc2)cnc1NCc1cccc([N+](=O)[O-])c1	3%	15	28%	3%	-13%	3	.
CC(=O)N(CCc1ccccc1C)Cc1cc2cc3c(cc2[nH]c1=O)OCO3	2%	-8	2%	11µM*	-3%	-4	i
CC(OC(=O)CNC(=O)c1ccccc1)C(=O)Nc1ccc(S(=O)(=O)N2CCOCC2)cc1 (stereo not drawn)	6%	.	0%	?	.	.	i
